An excerpt weighted towards active compounds, which were near 10% of everything screened.
HEK293 tox: Cytotoxic Profiling in HEK 293 Cell Line of Diverse Libraries Using Quantitative High-Throughput Screening; HEK 293 viability, ATP luminescence (CellTiter-Glo), 48-72 h; Potency, µM (series often up to 115 µM), without a hit: at the top dose activity change, negative = cytotoxicity, hits mostly inhibitors; 94,000 tested, 6.6% active; AID 1345083, 2018; also: nearly all actives have a fitted effect of over 60% in size
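250 HEK 293 cells/well; compound by pintool; incubated 48 or 72 hr at 37 degree Celsius; CellTiter-Glo added, 10 min RT, luminescence imaged.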
Luciferase inh: Firefly luciferase inhibition profiling of diverse chemical library using quantitative high-throughput screening. Luciferin 4-monooxygenase (Photinus pyralis), P08659. purified P. pyralis luciferase, luminescence, biochemical. Potency, µM (titrated, usually from 115 µM), actives largely listed as inhibitors. 76,000 tested, 2.5% active; also: nearly all actives have a fitted effect of over 65% in size
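FLuc 10nM, D-luciferin 10uM, ATP 10uM, Mg acetate 10mM, Tris acetate pH 7.5, Tween/BSA; cpd qHTS; enzyme added last; CCD luminescence.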
NIH3T3 tox: Cytotoxic Profiling in NIH 3T3 Cell Line of Diverse Libraries Using Quantitative High-Throughput Screening; NIH 3T3 viability, CellTiter-Glo ATP luminescence, 48-72 h; Potency, µM (titrated, usually from 96.7 µM), for inactives: at the top dose activity change, negative = cytotoxicity, usual class: inhibitors; 94,000 tested, 4.3% active; also: nearly all actives have a fitted effect of over 55% in size
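ATP-dependent luminescence (CellTiter-Glo) served as the viability signal for NIH 3T3 cells treated with compound for 48 or 72 hr at 37 °C.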
GPT2 inhibitor: Primary qHTS assay for inhibitors of Glutamate pyruvate transaminase 2 (GPT2); Recombinant GPT2, coupled pyruvate oxidase/HRP Amplex Red fluorescence; Alanine aminotransferase 2 (Homo sapiens), Q8TD30; Potency, µM (top dose mostly 57.7 µM), for inactives: at the highest dose activity change, negative = inhibition, usual class: inhibitors; 100,000 tested, 0.25% active; also: nearly all actives have a fitted effect of over 60% in size
Target sequence (Q8TD30 whole entry, looked up): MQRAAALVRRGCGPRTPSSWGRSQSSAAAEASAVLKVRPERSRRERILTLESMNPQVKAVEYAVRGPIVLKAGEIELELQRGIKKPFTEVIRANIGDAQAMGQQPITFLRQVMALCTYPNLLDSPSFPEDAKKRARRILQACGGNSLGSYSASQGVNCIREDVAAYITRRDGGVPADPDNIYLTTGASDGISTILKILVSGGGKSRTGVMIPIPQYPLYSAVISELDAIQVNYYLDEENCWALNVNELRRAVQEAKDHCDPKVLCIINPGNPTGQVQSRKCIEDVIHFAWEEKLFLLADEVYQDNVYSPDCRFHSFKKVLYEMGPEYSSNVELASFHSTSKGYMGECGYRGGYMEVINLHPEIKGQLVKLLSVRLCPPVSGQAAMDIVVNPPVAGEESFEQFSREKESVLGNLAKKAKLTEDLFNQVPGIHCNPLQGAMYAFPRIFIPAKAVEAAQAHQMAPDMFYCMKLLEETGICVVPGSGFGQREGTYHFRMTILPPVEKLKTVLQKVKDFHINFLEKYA
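Recombinant GPT2 (10ng/uL) with 250uM a-KG and 2mM L-alanine, 30 min at room temperature, in HEPES pH 7.5 buffer. Pyruvate detected by pyruvate oxidase/HRP/Amplex Red fluorescence after 30 min in the dark; AOA (50uM) as positive control.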
hNpr1 antagonist: Natriuretic polypeptide receptor (hNpr1) antagonism - Primary qHTS. HEK293 hNpr1 GloSensor cGMP, ANP-stimulated luminescence. Potency, µM (doses to about 46.3 µM), inactives show top-dose activity change, negative = inhibition, usual class: inhibitors. 76,000 tested, 1.6% active; calls by dose curve; also: nearly all actives have a fitted effect of over 60% in size
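Compound pre-incubated 30 min at room temperature on GloSensor-loaded HEK293 cells stably carrying hNpr1 and the pGS-40F cGMP biosensor. Stimulation uses hNppA at 0.1 nM final; luminescence is taken at baseline and 20 min post-agonist.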
Active calls of the source: *; i = inactive; ? = inconclusive; · = not tested or not shown; ! = repeats disagree; [ ] = another dose, or the depositor's remark. Unless noted, calls follow the shape of the dose curve; as a rule, active = well fitted curve in the direction sought with a large enough effect; inconclusive = small, poorly fitted or top-dose-only effect, or another doubt; inactive = no such curve, though single readings can be large; an effect the other way counts as inactive or inconclusive. % is scaled to controls: 0 for no effect and ±100 for the full control effect; potency is read from the fitted curve at half-maximal effect.

SMILES | HEK293 tox | Luciferase inh | NIH3T3 tox | GPT2 inhibitor | hNpr1 antagonist
COc1ccc(C(=O)N2C[C@@H](F)[C@@H](OCc3nc4ccc(F)cc4[nH]3)C2)cc1 | ? | 39.8µM* | -21.4%[138 µM] | -0.1%[88.5 µM] | -27.1%[70.6 µM]
c1ccc(Nc2cnc3ccc(N4CCOCC4)nn23)cc1 | 112µM* | i | ? | ? | -16.8%[70.6 µM]
CC(=O)N1CC2(CCN(C(=O)c3ccc(Cl)cc3)CC2)Cc2ccccc21 | ? | · | 10µM* | -5.4% | ·
CC(=O)N1CC2(CCN(Cc3c[nH]c4ccccc34)CC2)Cc2ccccc21 | ? | · | ? | -32.2% | ·
CSc1ccc(-c2cccc(C(=O)NCCN[S+](=O)([O-])c3cccc(C(F)(F)F)c3)c2)cc1 | ? | · | ? | i | ·
CCN(Cc1ccncc1)C(=O)c1ccc(C2CCNC2)cc1 (centres undefined) | -26.9% | i | 2.4% | -2.2% | -1.3%
CN1CCN(c2ccc(-c3cc4c(ccn4C)c(C(=O)NCC4CCOCC4)n3)cc2)CC1 | ? | 35.5µM* | 20µM* | i | 1.8%
O=C(C1CCOCC1)N1CC(Oc2cccc(-c3nc(-c4ccccc4)no3)c2)C1 | ? | 17.8µM* | ? | 2.1% | 4.3%
c1ccc(C2=NOC3(CCN(Cc4c[nH]c5ccccc45)CC3)C2)cc1 | 44.7µM* | · | ? | i | ·
O=C1NCc2ccccc2CC12CCN(Cc1cccc(C(F)(F)F)c1)C2 (centres undefined) | 39.8µM* | · | ? | i | ·
COc1cc(Nc2nc(-c3ccccc3)no2)cc(OC)c1OC | ? | 31.6µM* | ? | -17.0% | -24.9%
Cn1ccc2c(C(=O)NCc3cccnc3)nc(-c3cccc(O)c3)cc21 | ? | i | ? | -24.5%[88.5 µM] | -20.7%[70.6 µM]
Cc1nn(CCC#N)c(C)c1[C@@H]1C=C[C@@H](NS(=O)(=O)c2cccs2)C1 | -9.2%[172 µM] | i | 44.7µM* | 1.8%[88.5 µM] | -3.1%[70.6 µM]
O=C(C[C@@H]1CCNC[C@@H]1Cc1cc(COc2ccccc2)on1)NCc1cccs1 | ? | i | ? | -5.3%[88.5 µM] | -12.8%[70.6 µM]
Cn1cc(-c2ccc3c(n2)CN(Cc2ccc(C(F)(F)F)cc2)C(=O)CO3)cn1 | ? | i | 31.6µM* | -27.3%[88.5 µM] | -16.2%[70.6 µM]
COc1ccc(-c2cc(-c3ccc(OC)c(OC)c3)cn3cncc23)cc1 | 70.8µM* | i | 39.8µM* | -1.5%[88.5 µM] | -11.8%[70.6 µM]
CC(=O)N1CCC2(CC1)CC(c1cccc(C(F)(F)F)c1)=NO2 | -6.1%[172 µM] | · | -10.0%[138 µM] | · | ·
COc1ccc(-c2noc(-c3cccn3CC(=O)Nc3ccc(F)c(F)c3)n2)cc1F | -17.2% | i | ? | i | -2.9%
O=C(c1ccncc1)N1CCC(n2cc(-c3nc(-c4ccccc4)no3)nn2)CC1 | ? | ? | 31.6µM* | -0.7% | -28.5%
O=C(Nc1ccc2c(c1)OCCO2)N1CCCC1Cc1noc(Cc2ccccc2)n1 (centres undefined) | -23.4% | · | ? | i | ·
Cc1ccc(-c2cc3c(=O)n(CCNC(=O)Cc4ccsc4)ccn3n2)cc1C | ? | 5.01µM* | ? | -5.9% | -16.1%
CC(C)c1ccc(NC(=O)CN2CCCc3nc(-c4ccncc4)ncc3C2=O)cc1 | ? | · | -25.2% | ? | ·
C[C@@H](Nc1ccc(-c2nc(CCCc3ccccc3)no2)cn1)C(N)=O | -5.9% | i | -8.1% | 4.4% | 8.0%
COc1ccccc1-c1cccc(C(=O)N2CCC[C@H]2C(=O)NCc2ccccn2)c1 | -15.6% | · | -10.5% | i | ·
COc1ccc(-c2cc3c(ccn3C)c(C(=O)NCc3cccnc3)n2)cc1 | 112µM* | ? | ? | 3.4%[88.5 µM] | -29.6%[70.6 µM]
SMILES | HEK293 tox | Luciferase inh | NIH3T3 tox | GPT2 inhibitor | hNpr1 antagonist
Cc1cc2cc(-c3c(C)noc3C)nc(N3CCCC3)c2o1 | ? | i | ? | -6.4%[88.5 µM] | 4.1%[70.6 µM]
O=C(Nc1cc(-c2cccnc2)nn1-c1ccccc1)c1ccc(C(F)(F)F)cc1 | ? | · | 31.6µM* | -12.9% | ·
COCc1ccc2c(c1)c(OC(C)(C)C(=O)NCCCn1ccnc1)nn2Cc1ccccc1 | -16.8% | i | 22.4µM* | i | -1.0%
O=C(c1ccccc1)N1CCC(C(=O)N2CCC(N3Cc4ccccc4C3=O)CC2)CC1 | ? | · | -27.7% | 2.6% | ·
Cc1nc(-c2cccc(Cl)c2)n(CC(=O)NC(C)C)c(=O)c1CCO | ? | i | -8.9% | i | 2.0%
CCCCNC(=O)C1CCN(C(=O)c2ncn3c2COC(c2ccc(OC)cc2)C3)CC1 (centres undefined) | -4.8% | i | i | -9.7% | -0.9%
CSc1cccc(NC(=O)C2CCN(c3cnc4nccnc4c3)CC2)c1 | 8.91µM* | i | 6.31µM* | -1.6% | -2.4%
Cc1ccc(CC(=O)NC2CCN(c3cc(-c4cccs4)[nH]n3)C2)cc1 (centres undefined) | ? | i | ? | ? | -22.9%
O=C(CCc1ccc(CC2CCN(C(=O)c3cccs3)CC2)cc1)NC1CC1 | ? | · | ? | i | ·
COc1ccc2nc3n(c2c1)[C@@H](CNC(=O)c1ccc(C#N)cc1)COC3 | -11.0%[172 µM] | i | 89.1µM* | 2.7%[88.5 µM] | -3.7%[70.6 µM]
N#Cc1ccccc1CN1CCCCCCNC(=O)[C@@H]2C[C@@H](C(=O)N3CCc4ccccc4C3)C[C@@H]21 | ? | i | ? | -18.4% | -18.7%
CC(=O)Oc1c(-c2ccc(NC(=O)c3ccco3)cc2)c(-c2cccc(C)c2)nn1-c1cccc(F)c1 | ? | i | ? | ? | -13.2%
O=C(c1ccc2nnc(-c3ccc(OC(F)(F)F)cc3)n2c1)N1CCOCC1 | ? | · | ? | i | ·
CN(c1ccccc1)c1ccc2nnc(-c3cc(C(=O)N4CC(O)C4)ccn3)n2n1 | ? | i | 100µM* | -2.6%[88.5 µM] | 3.6%[70.6 µM]
CC1=C[C@@H](CNCCN(C)C)[C@H](C(C)C)C[C@H]1Cc1nnc(-c2ccc(C)cc2)o1 | 35.5µM* | i | 35.5µM* | -3.3%[88.5 µM] | -3.1%[70.6 µM]
O=C(Cc1c[nH]c2ncc(-c3ccc(Oc4ccccc4)cc3)cc12)NCc1cccnc1 | 39.8µM* | i | ? | 2.2%[88.5 µM] | ?
Cc1ccccc1CCC1CCCN(C(=O)C2(C)CC2)C1 (centres undefined) | 22.4µM* | ? | ? | i | -6.7%
CCCCCC(=O)N1C[C@@H](C(N)=O)[C@@H]2Oc3ccc(Cl)cc3[C@@H]21 | ? | · | -29.6% | · | ·
CC(C)C[C@@H](N)C(=O)N[C@H]1C(=O)N[C@@H](CC(N)=O)C(=O)N[C@H]2C(=O)N[C@H]3C(=O)N[C@H](C(=O)N[C@H](C(=O)O)c4cc(O)cc(O)c4-c4cc3ccc4O)[C@H](O)c3ccc(c(Cl)c3)Oc3cc2cc(c3O[C@@H]2O[C@H](CO)[C@@H](O)[C@H](O)[C@H]2O[C@H]2C[C@](C)(N)[C@H](O)[C@H](C)O2)Oc2ccc(cc2Cl)[C@H]1O | · | · | · | -10.4%[27.3 µM] | ·
